From PubChem BioAssay (EPA / NIEHS) come the findings set out here.

Where “and” joins values, the source holds several entries; their conditions need not be identical. Equal entries are not always repeated. Inconclusive results are not listed. Where a structure was tested more than once in an assay, its records may differ in their call. Calls of active or inactive are those of the source. The calls were made as follows: active = hit-call score of the fitted dose curve at least 0.9, where 1 is the maximum; inconclusive = response in the unintended direction; inactive = score below 0.9.

In assay [1] the target is Cellular tumor antigen p53 (Homo sapiens) (UniProt P04637). The experiment in a line: TOX21_p53_BLA_p3_ratio: Tox21 HCT-116 p53 Agonism Beta-lactamase Assay, Ratio, Phase 3 (AID 2283596). The procedure, abridged: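 Cells were seeded at 4000/well, rested 5 h at 37C, then dosed with DMSO compound solutions (217-fold dilution) for 16 h. CCF4-AM substrate was loaded for 2 h at room temperature, and the 460/530 nm emission ratio was fitted for gain of signal versus DMSO.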
Cellular tumor antigen p53 (Homo sapiens), sequence (P04637 whole entry, looked up): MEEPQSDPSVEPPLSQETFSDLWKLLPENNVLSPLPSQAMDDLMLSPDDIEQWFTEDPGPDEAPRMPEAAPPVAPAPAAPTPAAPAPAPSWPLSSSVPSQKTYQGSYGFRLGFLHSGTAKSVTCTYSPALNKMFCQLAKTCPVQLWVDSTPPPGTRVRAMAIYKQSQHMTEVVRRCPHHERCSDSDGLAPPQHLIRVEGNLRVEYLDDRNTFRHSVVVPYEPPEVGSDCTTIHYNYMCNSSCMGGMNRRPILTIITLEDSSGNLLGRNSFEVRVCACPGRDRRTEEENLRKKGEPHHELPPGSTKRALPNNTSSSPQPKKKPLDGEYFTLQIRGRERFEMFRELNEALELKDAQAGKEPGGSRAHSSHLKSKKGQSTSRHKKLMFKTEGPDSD

Assay [2] shares this target. As to the kind of experiment: TOX21_p53_BLA_p5_ratio: Tox21 HCT-116 p53 Agonism Beta-lactamase Assay, Ratio, Phase 5 (AID 2283599). The procedure, abridged:
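HCT-116 p53-bla cells (4000/well) plated 5 h, dosed with compound (217-fold DMSO dilution) for 16 h at 37 C; CCF4-AM substrate 2 h at room temperature. Activity is the 460/530 nm emission ratio (405 nm excitation), fitted in gain-of-signal direction versus DMSO.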

The nature of assay [3]: TOX21_p53_BLA_p5_viability: Viability Assessment in the Tox21 HCT-116 p53 Agonism Beta-lactamase Assay, Phase 5 (AID 2283600). The procedure, abridged:
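Here cell health was gauged by ATP levels in wells holding 4000 cells, each treated 16 h with DMSO-delivered compounds at 217-fold dilution; reduced luminescence marked toxicity.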

For assay [4], the target named is Cellular tumor antigen p53 (Homo sapiens) (UniProt P04637). As to the kind of experiment: TOX21_p53_BLA_p4_ratio: Tox21 HCT-116 p53 Agonism Beta-lactamase Assay, Ratio, Phase 4 (AID 2283601). The procedure, abridged: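 HCT-116 p53 beta-lactamase reporter cells (4000/well) preincubated 5 h, then compound (217-fold dilution of DMSO stock) for 16 h at 37C. CCF4-AM substrate added 2 h at room temperature; 460/530 nm emission ratio fitted upward versus DMSO.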

Assay [5] in a line: TOX21_p53_BLA_p4_viability: Viability Assessment in the Tox21 HCT-116 p53 Agonism Beta-lactamase Assay, Phase 4 (AID 2283597).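 Also: hits lower the luminescence signal meaning cytotoxicity.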 The procedure, abridged:
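In this multiplexed secondary endpoint, HCT116 cells (4000 per well, compound at 5 h, 16 h treatment) received CellTiter-Glo after the beta-lactamase read. Luminescence after 30 min RT reflects ATP, and falling signal marks cytotoxicity.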

Assay [6] in a line: Tanguay_ZF_120hpf_MORT_legacy: (Legacy) Oregon State University Tanguay Lab 120 Hour Post-fertilization zebrafish Assay for Mortality (AID 2283633).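 As to AC50: fitted as increase in binary mortality versus DMSO negative control.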 The procedure, abridged: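 Single dechorionated Tropical 5D embryos were held with test chemical (0.64% DMSO final) from 6 to 120 hpf at 28C under foil. Deaths at 24 or 120 hpf were recorded as binary calls, analysed for increase over DMSO controls.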

Assay [7] can be described thus: Tanguay_ZF_120hpf_YSE_legacy: (Legacy) Oregon State University Tanguay Lab 120 Hour Post-fertilization zebrafish Assay for Yolk Sac Edema (AID 2283634). The procedure, abridged: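 Single dechorionated embryos were held in sealed plates at 28C with test chemical (0.64% DMSO final) from 6 hpf until 120 hpf. Edema of the yolk sac was then recorded as a binary endpoint; non-mortality endpoints were skipped for dead embryos.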

Assay [8] is described as follows: Tanguay_ZF_120hpf_AXIS_legacy: (Legacy) Oregon State University Tanguay Lab 120 Hour Post-fertilization zebrafish Assay for Body Axis Malformation (AID 2283635). The procedure, abridged: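 Each dechorionated embryo was exposed alone from 6 hpf, with DMSO at 0.64% (vol/vol) and trimethyltin chloride 5 uM as positive control. Axis malformation was recorded at 120 hpf unless the embryo had died.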

A short description of assay [9]: Tanguay_ZF_120hpf_SNOU_legacy: (Legacy) Oregon State University Tanguay Lab 120 Hour Post-fertilization zebrafish Assay for Snout Malformation (AID 2283637). The procedure, abridged:
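Binary brightfield scoring of snout malformation at 120 hpf. Dechorionated 5D wild-type embryos, one per well, static exposure from 6 hpf at 28C, sealed and dark; final DMSO 0.64% (vol/vol), DMSO as baseline; 5uM trimethyltin chloride positive control.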

Assay [10] is described as follows: Tanguay_ZF_120hpf_EYE_legacy: (Legacy) Oregon State University Tanguay Lab 120 Hour Post-fertilization zebrafish Assay for Eye Malformation (AID 2283636).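 Also: binary presence or absence of eye malformation scored by brightfield in 120 hpf larvae.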 The procedure, abridged: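 5D wild-type embryos, pronase-dechorionated at 4 hpf; static exposure 6–120 hpf, 28C, dark; DMSO 0.64% final; 5uM trimethyltin chloride positive control. Binary eye-defect scoring at 120 hpf; dead embryos not scored.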

`C=COCC1CCC(COC=C)CC1` (stereo unspecified): the outcome in assay [1], in assay [2], in assay [3] and in assay [4] was inactive.

As to `C=C/C(C)=C/C/C=C(\C)CCC=C(C)C`, the outcome in assay [1] and in assay [3] was inactive.

Take `CC/C=C\C#N`: the compound was called inactive in assay [5] and in assay [2].

In the case of `O=S(=O)(O)CCCN1CCOCC1`, the call in assay [5], in [2], in [3] and in [4] was inactive.

A word on the AC50: it is the concentration giving half of the maximal activity seen. As to `C[C@H](CCC(=O)O)[C@H]1CC[C@H]2[C@@H]3CC[C@@H]4C[C@H](O)CC[C@]4(C)[C@H]3CC[C@]12C`, the AC50 in assay [5] was 13.5 µM (active); in assay [2], 18.2 µM (active); in [3] it was 16.3 µM (active). In addition, the call in [5], in [2] and in assay [4] was inactive.

Regarding `CC/C(=C(\c1ccccc1)c1ccc(OCCN(C)C)cc1)c1ccccc1`, the AC50 was 22.9 µM (active) and 46.5 µM (active) and 32.3 µM (active) in assay [5]; 75.4 µM (active) [middle of 4 runs] in assay [2]; 64.3 µM (active) [middle of 4 runs] in [3]; 40 µM (active) and 84.5 µM (active) and 42 µM (active) in assay [4]; 31.4 µM (active) in assay [6]. Moreover, the outcome in assay [5], in assay [4], in [6], in assay [7], in [8] and in assay [9] was inactive.

As to `CC(=O)OC/C=C(C)/C=C/C=C(C)/C=C/C1=C(C)CCCC1(C)C`, the call in assay [5], in assay [2], in assay [3] and in assay [4] was inactive.

Turning to `CCCCCCCCCCCCOCCOS(=O)(=O)O`, in assay [5], the AC50 is 60.4 µM (active). Moreover, the outcome in assay [2], in assay [3] and in assay [4] was inactive.

As to `CC(C)Cc1ccc(C(C)C(=O)O)cc1` (stereo unspecified), the compound was called inactive in [5], in assay [2] and in [3].

Consider `C[Si]1(C)N[Si](C)(C)N[Si](C)(C)N1`, for which the compound was classed as inactive in [5], in assay [2] and in [4].

Take `CN(C)C`: the result in assay [5], in assay [2], in assay [3] and in [4] was inactive.

As for `CC1=CC[C@@H]2C[C@H]1C2(C)C`, the result in assay [5] was inactive.

Regarding `CCOC(=O)COC(=O)c1ccccc1C(=O)OCC`, the call in [5], in assay [2] and in assay [4] was inactive.

Take `CC1=CC(=O)[C@H]2C[C@@H]1C2(C)C`: the compound was classed as inactive in assay [5], in [2] and in [3].

Consider `CCCCC/C=C\C=C\C(=O)OCC`, for which the half-maximal activity concentration (AC50) was 66.6 µM (active) in [5], 73.4 µM (active) in [2], 47.7 µM (active) in assay [3] and 89.9 µM (active) in assay [4].

For `C=C(C)C(N)=O`, the call in assay [5], in [2], in [3], in assay [4], in assay [6] and in [7] was inactive. Besides, the compound was called inactive in [8] and in assay [10].

In the case of `CC(C)C(=O)OCC=Cc1ccccc1`, the compound was classed as inactive in assay [5], in assay [2], in assay [3] and in assay [4].

Regarding `CCCCCCCCCCOC(=O)c1ccccc1C(=O)OCCCCCCCC`, the call in assay [5] and in [2] was inactive.

`c1coc(CNc2ncnc3nc[nH]c23)c1`: the outcome in assay [5], in assay [2], in [3] and in [4] was inactive.

Turning to `CC(=O)CCc1ccc(O)cc1`, the outcome in [5], in assay [2], in assay [3] and in assay [4] was inactive.

In the case of `CC/C=C\CCOC(=O)C(C)C`, the outcome in [5] and in [2] was inactive.

For the compound `COc1ccc(OC)cc1`, the result in assay [5], in assay [2], in [3] and in assay [4] was inactive.

On to `O=C(Nc1cccc(Cl)c1)OCC#CCCl`, for which the half-maximal activity concentration (AC50) in [5] was 56.1 µM (active); in assay [2], 14.1 µM (active); in [4] it was 19.6 µM (active). In addition, the outcome in [3] was inactive.

With `CC(=O)c1ccc2ccccc2c1`, the outcome in assay [5], in assay [2], in assay [3] and in assay [4] was inactive.

Turning to `CC(C)COC(=O)c1ccccc1O`, the result in [5], in assay [2], in assay [3] and in assay [4] was inactive.

Consider `CCC(C)COC(=O)CC(C)C` (stereo unspecified), for which, in [5], the AC50 is 46.1 µM (active). For the same compound, the outcome in assay [2], in assay [3] and in [4] was inactive.

Turning to `CCCCCCCCCCCCCCCCCC(=O)OCCCCCCCCCCCCCC(C)C`, the compound was classed as inactive in [5], in [2] and in assay [3].

As for `O=S1(=O)CC(Cl)(Cl)C(Cl)(Cl)C1`, the AC50 was 9.34 µM (active) in assay [5], 39.4 µM (active) in assay [2], 6.87 µM (active) in [3] and 39 µM (active) in assay [4].

On to `CC(CO)c1ccccc1` (stereo unspecified), for which the compound was called inactive in [5], in assay [2], in assay [3] and in assay [4].

For `NCCN1CCNCC1`, the compound was classed as inactive in assay [5], in [2], in [3] and in [4].

As for `C=CCCCCCCCCC(=O)OCC`, the compound was classed as inactive in [5], in assay [2], in assay [3] and in [4].

As for `NCCCOCCOCCOCCCN`, the call in assay [5], in assay [2], in assay [3] and in assay [4] was inactive.

In the case of `C=C1CC/C=C(\C)CC[C@@H]2[C@@H]1CC2(C)C`, the compound was classed as inactive in assay [5], in [2] and in [4].

For the compound `COc1ccc2[nH]cc(CCNC(C)=O)c2c1`, the result in [5], in [2], in assay [3] and in assay [4] was inactive.

`CCCCOCCOCCO`: the outcome in assay [5], in [2], in [3], in assay [4], in [6] and in [7] was inactive. For the same compound, the call in assay [8], in assay [10] and in assay [9] was inactive.

As to `C=C(C)CCCC(C)CCO` (stereo unspecified), the result in [5] and in assay [2] was inactive.

`N#CCCCC(C#N)CCC#N` (stereo unspecified): the outcome in assay [5] and in [2] was inactive.

On to `CCC(C)(CCCC(C)C)OC(C)=O` (stereo unspecified), for which the compound was called inactive in [5], in [2], in assay [3] and in assay [4].

As for `CC(=O)Nc1cc(S(=O)(=O)O)cc2cc(S(=O)(=O)O)c(N=Nc3ccccc3)c(O)c12`, the outcome in assay [5], in assay [2], in assay [3] and in assay [4] was inactive.

As to `C=C(C)C(=O)OCCC[Si](OC)(OC)OC`, the call in assay [5], in [2], in assay [3] and in assay [4] was inactive.

For `C=C(C)C(=O)OCCN(C)C`, the compound was called inactive in assay [5] and in [3].

`CC(C)N1C(=O)c2ccccc2C1=O`: the outcome in [2], in [3] and in assay [4] was inactive.

Consider `C=CC(O)CCCCC` (stereo unspecified), for which the compound was called inactive in assay [5] and in assay [3].

On to `O=C(O)c1cc(C(=O)O)c(C(=O)O)cc1C(=O)O`, for which, in assay [3], the compound was called inactive.

As for `CCC(C)(C)C1CCC(OC)CC1` (stereo unspecified), the result in assay [5], in assay [2] and in assay [4] was inactive.

As for `CC(=O)C1=C(C)[C@@H]2C[C@@]3(C1)[C@H](C)CC[C@H]3C2(C)C`, the outcome in assay [2], in assay [3] and in [4] was inactive.
